Screens deposited in PubChem by National Center for Advancing Translational Sciences (NCATS).
TDP1 block: inhibitors of human tyrosyl-DNA phosphodiesterase TDP1 | recombinant TDP1, AlphaScreen DNA substrate cleavage | Potency, µM (titrated, usually from 130 µM), for inactives: at the highest dose activity change, negative = inhibition, actives largely listed as inhibitors | AID 485290 | 350,000 compounds, 0.28% hits | Q9NUW8; also: % is scaled to controls: 0 for no effect and ±100 for the full control effect; nearly all actives have a fitted effect of over 40% in size
Target sequence (Q9NUW8 whole entry, looked up): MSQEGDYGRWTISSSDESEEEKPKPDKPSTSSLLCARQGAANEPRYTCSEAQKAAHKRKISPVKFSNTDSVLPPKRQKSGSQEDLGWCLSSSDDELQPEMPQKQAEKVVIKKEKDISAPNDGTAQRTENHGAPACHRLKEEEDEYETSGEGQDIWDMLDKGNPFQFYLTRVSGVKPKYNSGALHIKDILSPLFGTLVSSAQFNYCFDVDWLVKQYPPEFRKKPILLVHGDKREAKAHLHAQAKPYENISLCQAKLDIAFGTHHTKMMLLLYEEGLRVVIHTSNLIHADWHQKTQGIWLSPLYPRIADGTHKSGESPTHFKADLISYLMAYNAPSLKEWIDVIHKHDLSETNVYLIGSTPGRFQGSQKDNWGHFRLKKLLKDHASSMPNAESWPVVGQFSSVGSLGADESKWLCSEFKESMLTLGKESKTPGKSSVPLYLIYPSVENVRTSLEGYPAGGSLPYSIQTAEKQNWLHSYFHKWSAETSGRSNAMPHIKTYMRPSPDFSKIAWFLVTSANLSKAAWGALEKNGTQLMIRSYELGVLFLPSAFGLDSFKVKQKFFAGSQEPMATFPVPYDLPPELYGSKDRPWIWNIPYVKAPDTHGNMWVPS
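Signal: AlphaScreen proximity between streptavidin donor and anti-FITC acceptor beads on intact substrate. Reaction: Tdp1 1 nM, substrate 15 nM final, 5 min RT after 15 min compound preincubation.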
G9a block: G9a (human) methyltransferase inhibition. Q96KQ7. AID 504332. Potency, µM (doses to about 102 µM), without a hit: at the top dose activity, negative = inhibition, most hits filed as inhibitors. G9a H3K9 monomethylation, AlphaScreen, 2 h. 350,000 compounds, 8.8% hits; also: % is scaled to controls: 0 for no effect and ±100 for the full control effect; nearly all actives have a fitted effect of over 75% in size
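Step 1: enzyme (final 20 nM) with compound, 15 min RT. Step 2: substrate peptide 500 nM and SAM 20 uM, 2 h RT. Step 3: anti-H3K9me1 antibody and AlphaScreen beads, 10 min, then plate read.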
BAZ2B inh: blocks human BAZ2B | Q9UIF8 | AlphaScreen BAZ2B-H3K14Ac peptide displacement | Potency, µM (top dose mostly 114 µM), without a hit: top-dose activity change, negative = inhibition, actives largely listed as inhibitors | 360,000 compounds, 4.4% hits; also: % is scaled to controls: 0 for no effect and ±100 for the full control effect; nearly all actives have a fitted effect of over 60% in size
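Compounds, titrated to a top concentration of 110 uM, were incubated 30 min at room temperature with preformed BAZ2B/acetyl-K14 H3 peptide complex (50 nM each). Proximity signal was measured by AlphaScreen after 20 min with beads.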
JMJD2A Tudor inh: blocks the human JMJD2A Tudor domain. Potency, µM (top dose mostly 114 µM), without a hit: at the top dose activity change, negative = inhibition, hits mostly inhibitors. 390,000 compounds, 4.4% hits. AlphaScreen JMJD2A-Tudor / H3K4me3 peptide binding. AID 504339. O75164; also: % is scaled to controls: 0 for no effect and ±100 for the full control effect; nearly all actives have a fitted effect of over 50% in size
Sfp PPTase inh: blocks B. subtilis Sfp PPTase activity | 310,000 compounds, 3.5% hits | Q9F4F7 | Biochemical Sfp PPTase activity, qHTS | AID 1490 | Potency, µM, inactives show largest response in the series, negative = inhibition, hits mostly inhibitors;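 also: the enzyme is Sfp with the accession as filed and its product quenches rhodamine fluorescence; 0% = enzyme reaction without inhibitor and -100% = no enzyme wells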
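Sfp 15 nM + cpd, 15 min RT; start w/ rhodamine-CoA 5 uM, BHQ-2-YbbR 12.5 uM (final); 50 mM Hepes pH 7.6, 10 mM MgCl2, 0.01% NP-40, 0.01% BSA; read 525/598 nm at 0 and 30 min.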
HP1b binding inh: blocks HP1-beta chromodomain binding to methylated histone tails. Potency, µM (top dose mostly 114 µM), for the others: top-dose activity change, negative = inhibition, usual class: inhibitors. 390,000 compounds, 0.56% hits. AlphaScreen HP1-beta / biotin-H3K9me3 peptide binding; also: nearly all actives have a fitted effect of over 70% in size
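Compound inhibition of the preformed complex between 50 nM HP1-beta and 50 nM biotinylated H3K9me3 peptide was read by AlphaScreen. Buffer was PBS pH 7.4 with 0.01% Tween-20. Incubations ran 30 min at room temperature, with 10 ug/mL donor/acceptor beads.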
Active calls of the source: *; ? = inconclusive; nt = not tested or not shown; [ ] = dose if it differs, or a comment. An excerpt weighted towards active compounds, which were near 12% of everything screened. Calls follow the shape of the dose curve; as a rule, active = well fitted curve in the direction sought with a large enough effect; inconclusive = small, poorly fitted or top-dose-only effect, or another doubt; inactive = no such curve, though single readings can be large; an effect the other way counts as inactive or inconclusive. Potency is read from the fitted curve at half-maximal effect.

SMILES	TDP1 block	G9a block	BAZ2B inh	JMJD2A Tudor inh	Sfp PPTase inh	HP1b binding inh
COc1ccc(N2CCN(C(=O)c3cccc(F)c3)CC2)c([N+](=O)[O-])c1	9%	-48%	?	?	13%	1%
COc1ccc(OCC(=O)NC(=O)c2ccccc2OC)c([N+](=O)[O-])c1	-1%[0.505 µM]	50µM*	-37%	-25%	nt	-2%
Cc1sc2nc(CSCC(=O)Nc3ccccc3C#N)[nH]c(=O)c2c1C	-3%	?	7%	-17%	79µM*	-6%
O=C(Cc1ccc([N+](=O)[O-])cc1)c1c(O)cc(O)cc1O	1%	50µM*	-28%	-35%	13%	10%
ONC(=NCc1ccccc1)c1ccccc1	nt	nt	nt	-6%	nt	33%
O=C(NC1CCCCC1)c1nn2c(C(F)(F)F)cc(-c3ccco3)nc2c1Br	0%	?	-2%	-7%	50µM*	10%
CC1CCCCC1NC(=O)CCNS(=O)(=O)c1ccc(Cl)cc1 (configuration not stated)	2%	19%	-3%	2%	11%	56%
O=c1c2ccccc2nc(-c2ccco2)n1Cc1ccccc1	5%	?	?	-8%	-11%	24%
CCOCCN1CCN(C2c3ccccc3CSc3ccccc32)CC1 (configuration not stated)	nt	nt	nt	13µM*	nt	?
CCOC(=O)c1c(-c2ccccc2)csc1NC(=O)c1ccc(S(=O)(=O)N2CCOCC2)cc1	0%	-5%[59 µM]	-3%	13%	11%	68%
CN(C)c1cccc2c1c(NS(=O)(=O)c1cn(C)cn1)nn2C	7%	8.9µM*	-19%	0%	32µM*	51%
Cc1ccc(C)c2sc(NC(=O)c3ccc(S(=O)(=O)N4CCC(C)CC4)cc3)nc12	5%	1%[59 µM]	-1%	1%	nt	31%[57 µM]
CC(=O)c1ccc(N2CCN(C(=O)CCS(=O)(=O)c3ccc4c(c3)oc(=O)n4C)CC2)cc1	2%	-15%[59 µM]	11%[57.1 µM]	-6%	nt	27%
O=S1(=O)N=C(Oc2cccc(Cl)c2)c2ccccc21	0%	nt	nt	-35%[162 µM]	nt	nt
CN(C)CC(CCC(CN(C)C)C(=O)c1ccccc1)C(=O)c1ccccc1 (configuration not stated)	3%	45µM*	-2%	-20%	-8%	-14%
O=S(=O)(c1cccc2nsnc12)N1CCN(C/C=C\c2ccccc2)CC1	9%	50µM*	?	?	1%	-19%
O=C(CCC1N=C2c3ccccc3N=C(SCc3cccc(Cl)c3)N2C1=O)NCc1cccs1 (configuration not stated)	-2%	3%[59 µM]	-3%	-3%	nt	22%
Cn1cccc1C(=S)N=P(C1CCCCC1)(N1CCOCC1)N1CCOCC1	4%	8.9µM*	-28%	35µM*	-28%	?
S=C(Nc1ccccc1)Nn1cnnc1	-1%	1.4µM*	?	-26%	13µM*	-19%
CN(C(=O)Nc1ccc(Cl)c(Cl)c1)c1ccccc1C(=O)O	3%	56µM*	-12%	5%	-25%	7%
CC1=C/C(=N\OS(=O)(=O)c2ccccc2)C(C)=CC1=O	8%	20µM*	35µM*	?	-11%	-57%
O=C(Nc1ccccc1C(=O)O)c1ccccc1	?	50µM*	?	-29%	26%	20%
CCOC(=O)c1c(-c2ccc(C)o2)csc1NC(=O)CSc1ncn[nH]1	10%	?	?	?	28µM*	-4%
COc1ccc(-c2cc(=O)oc3cc(OCC(=O)NCC(O)c4ccccc4)ccc23)cc1 (configuration not stated)	nt	5%[12.7 µM]	8%	-20%	-15%	16%
O=C(NC1=C(NC2CCS(=O)(=O)C2)C(=O)c2ccccc2C1=O)c1ccccc1 (configuration not stated)	2%	3.5µM*	?	?	35µM*	1%
SMILES	TDP1 block	G9a block	BAZ2B inh	JMJD2A Tudor inh	Sfp PPTase inh	HP1b binding inh
CCOC(=O)COn1c(=O)c(-c2cccs2)[n+]([O-])c2ccccc21	4%	?	?	-16%	10µM*	22%
Cc1[nH][nH]c(=O)c1C(c1ccc(-c2ccc(F)cc2)o1)c1c(C)[nH][nH]c1=O	10%	25µM*	?	?	?	2%
CCC(=O)Nc1cccc(-c2nc3ccccc3c(=O)o2)c1	-6%	-44%[59 µM]	?	-1%	14%	37%
O=C(NCc1ccc2c(c1)OCO2)c1nc(S(=O)(=O)Cc2ccccc2)ncc1Cl	6%	50µM*	-25%	-24%	?	9%[57 µM]
Cc1ccc(OCC(=O)N2CCCc3ccccc32)cc1	-2%	-7%[59 µM]	9%	8%	14%	35%
CCCN(C(=O)CSCC(=O)Nc1ccc(OC)cc1)c1c(N)n(Cc2ccccc2)c(=O)[nH]c1=O	nt	?	2%	-8%	nt	25%
O=C(O)c1ccccc1NC(=O)C1C2C=CC(C2)C1C(=O)O (configuration not stated)	nt	?	-7%	-10%	20µM*	12%
Nc1c(Cl)ncnc1N/N=C/c1ccccn1	9%	?	5.6µM*	28µM*	-7%	-19%
N#Cc1cccc(NC(=O)N2CCCC3(CCN(C(=O)c4cccc(F)c4)CC3)C2)c1	nt	-1%[12.7 µM]	nt	nt	6%	nt
CSc1cccc(NC(=O)CN(C)S(=O)(=O)c2ccc3c(c2)n(C)c(=O)c(=O)n3C)c1	-1%	1µM*	-19%	-15%	nt	34%
Cc1ccc(NC(=O)CCCn2c(=O)c3cccn3c3ccccc32)cc1C	0%	2%[59 µM]	1%	-9%	nt	36%
S=c1[nH]nc(-c2ccncc2)n1Cc1ccco1	-4%	1µM*	-5%	7.9µM*	14µM*	15%
O=C(Cn1nnc2ccccc21)Nc1ccc(Cl)cn1	1%	2%	-11%	-6%	14%	20%
COc1cc2c(cc1OC)-c1cc3cc(OC)c(OC)cc3c(=O)n1CC2	8%	nt	nt	nt	16%	nt
Nc1nc(CN2CCN(c3ccc(F)cc3)CC2)nc(N2CCCc3ccccc32)n1	7%	40µM*	-64%	50µM*	4%	-9%
O=C(Nc1ccc(N2CCOCC2)cc1)c1cc2c(s1)CCCC2	7%	40µM*	40µM*	?	5%	0%
CC(=O)c1c(C)nc(-c2ccc(Cl)cc2)nc1N=CN(C)C	-1%	3.5µM*	79µM*	?	?	17%
O=C(O)c1cccc(-c2ccc(/C=N/Nc3ccc([N+](=O)[O-])cc3)o2)c1	3%	nt	45µM*	-27%	0%	-21%
CC(=O)OCC1=C(C(=O)O)N2C(=O)[C@@H](NC(=O)Cc3ccccc3)[C@H]2SC1	nt	nt	nt	?	nt	10%
COc1ccc(NC(=O)CSc2nnc(-c3ccco3)n2N)cc1Cl	-1%	27%	-5%[57.1 µM]	-26%	10%	64%
S=c1[nH]nc(Cc2ccccc2)n1-c1ccc(Cl)cc1	0%	?	-25%	79µM*	14%	1%
